Source: PubChem BioAssay (NMMLSC)
An excerpt weighted towards active compounds, which were near 2.2% of everything screened.
MEKK2mut PB1 HTS = signal of MEK5 binding to mutant human MEKK2 PB1 domain. bead flow cytometry, Alexa488-MEK5 binding to MEKK2 mutant. percent response, % at 10 µM. 0.35% of 290,000 active. AID 1530; in the data active = percent response above about 24%, passing the limit was not always enough
VLA-4 inh = inhibition in a human VLA-4 binding assay; VLA-4 expressing cells, ligand binding flow cytometry; inhibition, % (about 7 µM as worked out from the volumes in the protocol); 0.2% of 330,000 active; AID 2557; in the data active = inhibition above about 50%
Target sequence (P13612 whole entry, looked up): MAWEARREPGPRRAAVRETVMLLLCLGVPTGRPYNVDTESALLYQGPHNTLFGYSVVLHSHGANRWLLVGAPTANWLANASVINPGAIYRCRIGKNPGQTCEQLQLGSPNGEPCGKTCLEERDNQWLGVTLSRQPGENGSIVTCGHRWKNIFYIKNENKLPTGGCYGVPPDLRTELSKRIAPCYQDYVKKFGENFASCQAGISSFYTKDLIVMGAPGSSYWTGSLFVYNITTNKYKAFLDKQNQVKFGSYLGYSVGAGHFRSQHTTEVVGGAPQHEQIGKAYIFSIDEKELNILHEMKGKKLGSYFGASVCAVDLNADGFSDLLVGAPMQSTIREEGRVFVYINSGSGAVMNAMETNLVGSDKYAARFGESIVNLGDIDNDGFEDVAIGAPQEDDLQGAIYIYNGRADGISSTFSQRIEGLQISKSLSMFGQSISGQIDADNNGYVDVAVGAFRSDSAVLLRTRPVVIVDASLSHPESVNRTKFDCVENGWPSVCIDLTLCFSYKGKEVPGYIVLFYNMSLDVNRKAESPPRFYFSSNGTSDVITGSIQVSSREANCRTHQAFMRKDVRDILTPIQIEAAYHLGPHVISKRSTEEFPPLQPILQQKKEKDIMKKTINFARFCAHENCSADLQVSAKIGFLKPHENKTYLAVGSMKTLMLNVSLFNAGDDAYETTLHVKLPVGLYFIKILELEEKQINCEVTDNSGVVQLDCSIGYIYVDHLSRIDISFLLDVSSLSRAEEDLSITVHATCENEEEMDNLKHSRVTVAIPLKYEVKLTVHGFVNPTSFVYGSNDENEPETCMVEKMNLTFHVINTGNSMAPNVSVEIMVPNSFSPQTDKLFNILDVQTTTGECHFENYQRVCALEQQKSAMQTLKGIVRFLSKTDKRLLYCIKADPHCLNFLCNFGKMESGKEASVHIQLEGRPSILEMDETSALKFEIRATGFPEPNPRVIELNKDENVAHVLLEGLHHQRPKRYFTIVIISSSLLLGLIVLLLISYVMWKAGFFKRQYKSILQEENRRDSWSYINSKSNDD
MEKK3 PB1 HTS = modulators (inhibitors or enhancers) of MEK5 binding to human MEKK3 PB1 domain; Q99759; bead-based flow cytometry, Alexa488-MEK5 binding to MEKK3; actives lie on both sides; 0 = blocked by unlabeled MEK5, 100 = vehicle; binding response (% of control), % at 10 µM; 1.4% of 290,000 active; AID 1529;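 active = binding response more than 3 SD above or below the average of its plate-row segment, actives on both sides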;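 note: Alexa488 bead fluorescence after subtracting the streptavidin-only scavenger bead signal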
MEKK2 WT-MEK5 = raises or lowers MEK5 binding to wildtype human MEKK2 PB1 domain. Q9Y2U5. bead flow cytometry, Alexa488-MEK5 binding to MEKK2 WT; actives lie on both sides. binding response (% of control), % at 10 µM. 1.1% of 290,000 active; in the data active = binding response below about 67% or above about 130%
MEKK2wt confirm = raises or lowers MEK5 binding to wildtype human MEKK2, retest; shares compounds with MEKK3 PB1 HTS; binding response (% of control), % at 10 µM; 2.4% of 5,900 active; bead flow cytometry, Alexa488-MEK5 binding to MEKK2 WT; actives lie on both sides; in the data active = binding response below about 16% or above about 210%; inactive = in between
MEKK2mut confirm = signal of MEK5 binding to mutant human MEKK2, retest. shares compounds with MEKK3 PB1 HTS. bead flow cytometry, Alexa488-MEK5 binding to MEKK2 mutant. percent response, % at 10 µM. 2% of 5,900 active. AID 1893; in the data active = percent response mostly above about 71%, no sharp cut-off; inactive = mostly below about 38%;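 note: higher means compound restores mutant binding toward wildtype level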
MEKK3-MEK5 inh = confirmation of inhibitors of MEK5 binding to human MEKK3; shares compounds with MEKK3 PB1 HTS; bead flow cytometry, Alexa488-MEK5 binding to MEKK3; hits give low values; binding response (% of control), % at 10 µM; 1.8% of 5,900 active; AID 1894;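 active = binding response below 72% of control, or above a set upper limit, though filed actives all read lower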;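 note: 100% = DMSO only wells and 0% = binding blocked by excess unlabeled MEK5; lower values mean stronger disruption of MEK5 binding to MEKK3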
Numbers without * were called inactive; i = inactive; · = not tested or not shown; [ ] = remark or other dose.

SMILES	MEKK2mut PB1 HTS	VLA-4 inh	MEKK3 PB1 HTS	MEKK2 WT-MEK5	MEKK2wt confirm	MEKK2mut confirm	MEKK3-MEK5 inh
O=C(NCc1ccccc1)C(=O)NCC1OCCN1C(=O)c1cccs1 (centres undefined)	0	1	132*	103	99	0	102
O=C(CCN1C(=O)C2CCCCC2C1=O)Nc1nc(-c2ccccc2)cs1 (centres undefined)	-1	14	101	99	·	·	·
COc1ccc(CCNC(=O)CC2SC(=NCCc3ccccc3)NC2=O)cc1OC (centres undefined)	-2	1	97	96	·	·	·
CC(=O)Nc1ccc(OCC(O)Cn2c3ccccc3c3ccccc32)c(C)c1 (centres undefined)	6	7	119	114	·	·	·
CCC(=O)Nc1ccc(C(=O)CSc2nnc(-c3ccc(O)cc3)n2CC2CCCO2)cc1OC (centres undefined)	·	2	·	·	·	·	·
OC(COc1cccc2ccccc12)CN1CCCC1 (centres undefined)	10	15	103	139*	133	15	103
CCc1cc2ccc(C)c(C)c2nc1SCC(=O)NNC(=O)c1ccco1	-2	14	99	95	·	·	·
O=C(N/N=C/c1ccc([N+](=O)[O-])cc1)c1cnccn1	-19	4	66*[inhibitor]	64	96	-4	93
COC(=O)c1ccc(/C=C(\C#N)c2ccccn2)cc1	-47	13	2.0*[inhibitor]	1.0*[inhibitor]	89	-34	87
O=C(CC(c1ccccc1)c1cc(Cl)ccc1O)NCCCN1CCOCC1 (centres undefined)	12	-3	109	112	·	·	·
CCCCOc1ccc(Br)cc1/C(C)=N/NC1=NCCN1	35*	-5	113	162*	144	31	105
COc1ccc(-n2cc(CNCc3cnc4ccccn34)c(-c3cccc(F)c3)n2)cc1	59*	-3	106	170*	151	41	116
O=C(CNCC1CCCO1)NCc1ccco1 (centres undefined)	-3	20	105	94	·	·	·
Brc1ccc2[nH]c3c(N4CCc5ccccc5C4)ncnc3c2c1	35	4	104	150*	127	2	104
COc1cccc(N2C(=NC(=O)CCc3ccccc3)SC3CS(=O)(=O)CC32)c1 (centres undefined)	5	7	105	105	·	·	·
COc1cc2c3nnc(-c4ccc(F)cc4)c-3cn(Cc3ccc(C)cc3)c2cc1OC	50*	0	116	179*	204	74*	109
CC(=O)Nc1ccc(S(=O)(=O)NCc2ccc(C)cc2)cc1	7	-1	126*	122	97	-3	95
Cc1nc(CCNC(=O)C2CCC(=O)N(Cc3cccc(F)c3)C2)sc1C (centres undefined)	2	7	104	103	·	·	·
C=CC(C)(O)CCC=C(C)C (centres undefined)	·	9	·	·	·	·	·
CCCOc1ccc(CNC(=O)c2ccc3c(c2)N(CC)CCS3)cc1	-1	-7	101	104	·	·	·
CCCCn1c(N)c(N(CC(C)C)C(=O)c2cc(Cl)nc3ccccc23)c(=O)[nH]c1=O	·	-4	·	·	·	·	·
Cn1c(-c2ccc(C=O)s2)nc2c3ccccc3c3ccccc3c21	-19	-50	90	63*[inhibitor]	75	-12	94
Cc1ccc2[nH]cc(/C=C/c3cc[n+](C)cc3)c2c1	-3	i	101	112	·	·	·
CCCn1c(SCC(=O)Nc2cc(Cl)ccc2Cl)n[nH]c1=O	0	-5	103	99	·	·	·
CCOC(=O)C1CCN(S(=O)(=O)c2ccc(OC)c(Cl)c2Cl)CC1	-5	-6	82*[inhibitor]	88	103	2	102
SMILES	MEKK2mut PB1 HTS	VLA-4 inh	MEKK3 PB1 HTS	MEKK2 WT-MEK5	MEKK2wt confirm	MEKK2mut confirm	MEKK3-MEK5 inh
COc1cccc(N=c2oc3ccc(OC)cc3cc2-c2nc3ccccc3[nH]2)c1	-1	2	102	91	·	·	·
CCOC(=O)C1(CC2CCCCO2)CCN(Cc2cn[nH]c2-c2cccc(F)c2)CC1 (centres undefined)	-7	-2	99	100	·	·	·
Cc1ccc(C)c(N2CCN(C(=O)CCS(=O)(=O)c3ccc4c(c3)CCN4C(=O)C3CC3)CC2)c1	-4	5	97	100	·	·	·
Nn1cnc2c(c1=O)C1(CCCCC1)Cc1ccccc1-2	0	8	141*	106	99	1	104
CC1CC(=O)Nc2ccccc2N1C(=O)CN1CCN(c2ccccc2)CC1 (centres undefined)	-4	-4	94	-5.0*[inhibitor]	99	-5	99
COc1ccc(OC)c(N(CC(=O)Nc2ccccc2)S(C)(=O)=O)c1	3	2	100	101	·	·	·
Nc1cccc(-c2nc3cc(S(=O)(=O)c4ccc5oc(-c6cccc(N)c6)nc5c4)ccc3o2)c1	-27	-7	69*[inhibitor]	71	86	-18	92
CN(C)CCOc1ccc(/C(=C(/CCCl)c2ccccc2)c2ccccc2)cc1	22	-15	110	176*	100	-8	100
CC(C)Oc1ccc(S(=O)(=O)N2CCOCC2)cc1NC(=O)C1=COCCO1	·	-9	·	·	·	·	·
COC(=O)Nc1nn(Cc2ccccc2F)cc1Br	-10	-5	74*[inhibitor]	82	104	8	104
Cc1sc(N)nc1-c1ccc2c(c1)OCCO2	12	6	103	105	·	·	·
COc1ccc(-c2sc(Nc3ccccc3)n[n+]2-c2ccc(F)cc2)c(C)c1C	37*	14	110	141*	120	10	99
COc1ccc(CNCCC(c2ccc(OC(C)C)cc2)C(C)C)cc1OC (centres undefined)	6	7	104	114	·	·	·
O=C(CN1CCC(NC(=O)Nc2ccccc2-c2ccccc2)CC1)NCc1ccco1	7	-9	105	106	·	·	·
CC(=O)N1N=C(c2ccccc2)CC1c1cn(C)c2ccccc12 (centres undefined)	3	10	157*	113	98	4	103
O=C(CSc1cccc(C(F)(F)F)c1)NC(=O)c1ccccc1	0	-2	146*	104	111	8	111
COc1ccc(NC(=O)c2c3c(nc4ccccc24)CCN(Cc2ccccc2)C3)c(OC)c1	-1	-42	75*[inhibitor]	88	113	15	106
CCOc1ccc(OCCC(=O)OCC(=O)NCCc2ccc(S(N)(=O)=O)cc2)cc1	·	4	·	·	·	·	·
